Screening results deposited in PubChem BioAssay by National Center for Advancing Translational Sciences (NCATS).
Hits are enriched below; roughly 1.5% of the tested compounds scored in any of these assays.
APE1 inh: qHTS Assay for Inhibitors of the Human Apurinic/apyrimidinic Endonuclease 1 (APE1) | DNA repair nuclease/redox regulator APEX1 (Homo sapiens), P27695 | recombinant APE1, TAMRA/BHQ-2 abasic DNA cleavage fluorescence | Potency, µM (doses to about 65.8 µM), without a hit: top-dose activity change, negative = inhibition, most hits filed as inhibitors | 350,000 tested, 0.35% active | AID 2517, 2012;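 also: potency is read from the fitted curve at half-maximal effect; plate controls were vehicle for no effect and reference inhibitor for full effect; nearly all actives have a fitted effect of over 55% in size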
Target sequence (P27695 whole entry, looked up): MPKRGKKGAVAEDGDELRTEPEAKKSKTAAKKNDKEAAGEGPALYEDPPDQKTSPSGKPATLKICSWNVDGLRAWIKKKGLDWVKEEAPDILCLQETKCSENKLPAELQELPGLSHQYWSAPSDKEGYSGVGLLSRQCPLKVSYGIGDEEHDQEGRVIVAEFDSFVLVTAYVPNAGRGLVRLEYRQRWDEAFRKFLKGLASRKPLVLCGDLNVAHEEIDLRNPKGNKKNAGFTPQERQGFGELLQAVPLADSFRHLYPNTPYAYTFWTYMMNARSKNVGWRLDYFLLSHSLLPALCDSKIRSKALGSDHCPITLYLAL
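Compound pre-exposure to 0.75 nM APE1, 15 min at ambient temperature. Reaction initiated with 50 nM TAMRA/BHQ-2 THF substrate, read immediately in kinetic mode, 525 nm excitation, 598 nm emission.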
BLM helicase inh: qHTS Assay for Inhibitors of Bloom's syndrome helicase (BLM). recombinant BLM DNA unwinding, fluorescence dequenching. Potency, µM (series often up to 56.1 µM), for inactives: at the highest dose activity change, negative = inhibition, actives largely listed as inhibitors. 350,000 tested, 0.2% active;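 also: potency is read from the fitted curve at half-maximal effect; plate controls were vehicle for no effect and no enzyme for full effect; nearly all actives have a fitted effect of over 35% in size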
PI5P4K alpha inh: qHTS for Inhibitors of phosphatidylinositol 5-phosphate 4-kinase (PI5P4K); 330,000 tested, 1.2% active; PI5P4Kalpha enzyme, ADP-Glo luminescence, 60 min; stronger effect = lower value; max response, %; AID 652105, 2013; active = max response of -50% or lower; inconclusive = between -30% and -50%; inactive = -30% or higher; also: value at the top dose of about 77 µM
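Human PI5P4Kalpha with substrate in 0.038 M HEPES pH 7.4, 0.28 mM EGTA, 0.1% CHAPS, 5% DMSO; reaction started with 5 microM ATP (final), 60 min at room temperature. ADP formed read by ADP-Glo luminescence.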
FEN1 inhibitor: qHTS Assay for the Inhibitors of Human Flap endonuclease 1 (FEN1); 390,000 tested, 0.35% active; Recombinant FEN1 flap cleavage, fluorescence, 15 min; Potency, µM (top dose mostly 114 µM), without a hit: top-dose activity change, negative = inhibition, most hits filed as inhibitors; AID 588795, 2011; P39748; also: potency is read from the fitted curve at half-maximal effect; nearly all actives have a fitted effect of over 65% in size
Target sequence (P39748 whole entry, looked up): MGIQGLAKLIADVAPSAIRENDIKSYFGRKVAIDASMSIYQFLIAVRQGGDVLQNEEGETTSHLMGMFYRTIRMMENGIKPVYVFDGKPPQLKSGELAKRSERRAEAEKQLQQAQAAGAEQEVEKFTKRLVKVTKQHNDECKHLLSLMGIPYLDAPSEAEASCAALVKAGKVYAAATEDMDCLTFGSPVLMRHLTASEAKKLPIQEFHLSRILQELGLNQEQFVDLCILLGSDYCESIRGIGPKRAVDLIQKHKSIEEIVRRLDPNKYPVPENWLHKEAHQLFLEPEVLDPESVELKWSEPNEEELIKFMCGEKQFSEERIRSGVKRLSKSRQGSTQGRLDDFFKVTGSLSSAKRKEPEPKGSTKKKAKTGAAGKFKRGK
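Potency values derive from four-parameter Hill fits of normalized qHTS data. The reaction used 10 nM FEN1 preincubated 15 min at room temperature with compound, then 50 nM DNA substrate, read at 0 and 15 min.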
RECQ1 helicase: qHTS Assay for Inhibitors of RecQ-Like Dna Helicase 1 (RECQ1); Potency, µM (highest dose often 57.3 µM), inactives show top-dose activity, negative = inhibition, actives largely listed as inhibitors; RECQ1 DNA unwinding, red fluorescence kinetic read; ATP-dependent DNA helicase Q1 (Homo sapiens), P46063; 240,000 tested, 0.54% active;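 also: potency is read from the fitted curve at half-maximal effect; plate controls were vehicle for no effect and no enzyme for full effect; nearly all actives have a fitted effect of over 30% in size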
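50 nM RECQ1T1 preincubated 15 min with compound in Tris pH 8.0 buffer with MgCl2, DTT, Tween-20 and 2.5 ug/ml poly(dI-dC); started with 200 nM TAMRA/BHQ-2 forked duplex and 2 mM ATP. Unwinding read as fluorescence (525/598 nm), two reads 2 h apart.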
WRN inhibitor: qHTS for Inhibitors of WRN Helicase; 360,000 tested, 0.46% active; WRN helicase unwinding, fluorescent forked duplex, kinetic; Potency, µM (top dose mostly 114 µM), inactives show at the highest dose activity change, negative = inhibition, most hits filed as inhibitors; Bifunctional 3'-5' exonuclease/ATP-dependent helicase WRN (Homo sapiens), Q14191; also: potency is read from the fitted curve at half-maximal effect; nearly all actives have a fitted effect of over 55% in size
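Kinetic fluorescence helicase assay: unwinding of a quenched forked DNA duplex (100 nM final) with 2 mM ATP final raises red fluorescence (525/598 nm). Compounds sat 15 min at room temperature with 20 nM WRN beforehand.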
* = called active by the depositor; i = inactive; u = inconclusive; x = no result given; ! = a repeat was not active; [ ] = another dose, or the depositor's remark. Unless noted, calls follow the shape of the dose curve; as a rule, active = well fitted curve in the direction sought with a large enough effect; inconclusive = small, poorly fitted or top-dose-only effect, or another doubt; inactive = no such curve, though single readings can be large; an effect the other way counts as inactive or inconclusive. Unless noted, % is scaled to controls: 0 for no effect and ±100 for the full control effect.

SMILES | APE1 inh | BLM helicase inh | PI5P4K alpha inh | FEN1 inhibitor | RECQ1 helicase | WRN inhibitor
Cn1cc(/C=C2\SC(=S)N(N3CCOCC3)C2=O)c2ccccc21 | -1% | -3% | 1 | 19% | 1% | 10%
Nc1n[nH]c(=S)n1/N=C1/C(=O)Nc2ccccc21 | 2% | -4% | -89* | 89µM* | 2% | -31%[57.1 µM]
Cc1ccc(N=C2NC(=O)/C(=C\c3ccco3)S2)cc1 | u | -26% | -57* | -5% | -18% | u
O=C1/C(=C\c2cccc([N+](=O)[O-])c2O)SC(=S)N1Cc1ccccc1 | -27% | -14% | -90* | u | x | u
O=C1CSC(=S)N1/N=C/c1cc(Br)c(O)c(Br)c1 | -19% | -4% | -106* | 22µM* | x | 20µM*
CCN(CC)S(=O)(=O)c1ccc2c(c1)N(CC(=O)Nc1ccc(OC)cc1)C(=O)CS2 | x | -5% | x | 13% | x | x
COc1ccc(OC)c(C2CC(=O)N3CN(c4ccccc4F)CSC3=C2C#N)c1 (configuration not stated) | u | 7% | -94* | u | 14% | 5%
COc1c2c(cc3c1C(CC(O)C(C)C)N(C)CC3)OCO2 (configuration not stated) | 1% | 1% | x | x | 2% | x
Cc1ccc(CSc2nnc(SCC(=O)N/N=C/C=C/c3ccco3)s2)cc1 | 35µM* | u | u | -9% | -26% | -11%
CCC(=O)OC1(C)C(=O)C=C2C=C(CCCC(=O)OC)OC=C2C1=O (configuration not stated) | 16% | 3% | u | u | -6% | -16%[11.6 µM]
O=C(O)c1ccc(/C=N/NC(=O)c2ccc(CN3c4cccc5cccc(c45)S3(=O)=O)cc2)cc1 | 2% | -27% | -54* | u | u | u
CCn1c(=O)c2cc(C(=O)NCCCN3CCN(c4ccc(F)cc4)CC3)sc2c2ccccc21 | x | 6% | x | 14% | x | x
CCOc1cc(/C=C2/SC(=S)N(Cc3ccccc3)C2=O)ccc1O | 6% | -19% | 6 | -36% | x | 35µM*
O=C1c2c(O)ccc([N+](=O)[O-])c2C(=O)c2c([N+](=O)[O-])ccc(O)c21 | u | x | x | x | -29% | x
Nc1nc(=S)c2ncn([C@@H]3O[C@H](CO)[C@@H](O)[C@H]3O)c2[nH]1 | 19% | x | -77* | -4% | x | 7%
CSc1nc(=S)cc(C)[nH]1 | 8% | 5% | u | -13% | 19% | 40µM*
Cc1ccc(-c2nn(-c3ccccc3)cc2C(=O)O)o1 | u | 1% | x | x | 32µM* | x
Cc1ccc2nc(NC(=O)CSc3nccn3Cc3ccccc3)sc2c1 | x | -10% | x | 2% | x | x
CCCCC[C@H](O)/C=C/C1=C(CCCCCCC(=O)O)C(=O)CC1 | -9% | 29% | -13 | -3% | 10µM*! | u
CCOC(=O)N1CCN(C(=O)C2CCN(C(=O)c3ccccc3C)CC2)CC1 | x | x | -79* | u | x | 20µM*
COc1ccc(OC)c(C2CC(=O)N3CN(c4ccc(C)c(Cl)c4)CSC3=C2C#N)c1 (configuration not stated) | -1% | -6% | -102* | u | -5% | -5%
O=C(C1=C(O)C(=O)N(c2nc3ccc(Cl)cc3s2)C1c1ccco1)c1ccco1 (configuration not stated) | -13% | x | -74* | -36% | x | 50µM*
COc1ccc(S(=O)(=O)NCCc2sc(-c3cccnc3)nc2C)cc1 | x | 0% | x | -9% | x | x
N=C(CC(O)COc1ccccc1-c1ccccc1)N1CCCCC1 (configuration not stated) | 10µM*! | -9% | x | x | -19% | x
COC(=O)/C=C\C(C#N)(C#N)N=Cc1ccc(OC)cc1 | x | x | 1 | -3% | x | 56µM*
SMILES | APE1 inh | BLM helicase inh | PI5P4K alpha inh | FEN1 inhibitor | RECQ1 helicase | WRN inhibitor
Cc1ccc(NC(=O)CCC(=O)N2CCSc3ccccc32)cc1 | x | 3% | x | 0% | x | x
COc1cc(OC)c(C2CC(=O)Nc3ccc4ccccc4c32)cc1OC (configuration not stated) | x | 1% | x | -9% | x | x
CC1CCc2c(sc(NC(=O)c3ccco3)c2C(=O)O)C1 (configuration not stated) | 86% | -1% | -19 | -5% | x | u
S=c1nc2[nH]c3ccccc3c2n[nH]1 | x | x | -50* | -11% | x | -27%
CCOc1ccc(NC(=O)c2cnn(-c3ccc(C)c(C)c3)c2C2CCN(C(=O)OC(C)(C)C)CC2)cc1 | x | -6% | x | u | x | x
COc1ccc(/C=C2\SC(N)=NC2=O)cc1Br | -5% | -18% | -51* | -2% | x | -32%
COc1ccc(NC(=O)CSc2nc(-c3ccco3)cc(C(F)(F)F)n2)cc1OC | x | -1% | x | 17% | x | x
O=c1c(Cl)c(Cl)cnn1Cc1nnc(-c2ccccc2Br)o1 | 24% | -15% | -57* | 12% | -14% | -35%[57.1 µM]
O=C(O)c1ccc(Nc2ccc(Cl)c(Cl)c2)c([N+](=O)[O-])c1 | 31% | -8% | -52* | 12% | x | -9%
Cc1cccc(-n2nc3c(c2NC(=O)c2ccco2)CSC3)c1C | -2% | -6% | x | u | -1% | 45µM*
CCc1cc(=O)oc2cc(C)c(CN3CCCC(C)C3)c(O)c12 (configuration not stated) | 14µM* | u | x | 50µM* | 7.1µM* | 35µM*
CC(=O)c1ccc(-c2cccc(C3C4C=CCCC4(C)C(=O)N3Cc3ccccc3)c2)cc1 (configuration not stated) | -3% | -9% | x | -5% | -9% | x
O=c1cc(/C=C/c2ccc([N+](=O)[O-])cc2)c2ccccc2[nH]1 | x | x | x | -10% | x | x
CCC[n+]1c(C)sc2c3c(ccc21)CCCC3 | 1% | -9% | -55* | -6% | i | -28%
COc1ccc(OC)c(/C=C2\S/C(=N/NC(=O)c3ccc4ccccc4c3)NC2=O)c1 | 4% | -28% | u | u | -13% | u
C#CCOCCOCCOCCNc1nc(N2CCN(C(=O)CCCCCCCCCCNC(=O)[C@H](CCCCN)n3cc(C[C@@H](C)CC)nn3)CC2)nc(N2CCN(C(=O)CCCCCCCCCCNC(=O)[C@H](CCCN=C(N)N)n3cc(C[C@@H](C)CC)nn3)CC2)n1 | u | x | -90* | 25µM* | x | 32µM*
CC(=O)NCCc1ccc(O)c(O)c1 | 25% | x | x | x | -10% | x
NN=C1c2ccccc2C(=O)C1C(=O)C(c1ccccc1)c1ccccc1 (configuration not stated) | x | x | -51* | u | x | 50µM*
